# Test results as given in PubChem BioAssay.
# The source made the active and inactive calls.
# Experiments:
# [1] = test system: Plasmodium falciparum Sir2 (PF13_0152, Sir2A); assay: Plasmodium falciparum Sir2A binding compounds – biochemical, small-molecule microarray, 635 nm fluorescence, primary screen (AID 1098); conditions: fluorescence 635 nm, higher = more signal;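 further: score merges spot fluorescence intensity with its signal-to-noise ratio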
# [2] = probe aDKK1 binding to arrayed compounds – biochemical, biotinylated probe, 635/667 nm fluorescence, primary screen (AID 1099); conditions: small-molecule microarray, higher = more signal;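 further: score merges 667nm spot fluorescence with signal to noise across triplicate slides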
# [3] = probe aCHRDL2 binding to arrayed compounds – biochemical, biotinylated probe, 635/667 nm fluorescence, primary screen (AID 1100); conditions: small-molecule microarray, higher = more signal
# [4] = change in splice reporter luminescence, either direction, cell-based, HEK293, spliceosome inhibition project, primary screen (AID 1101); conditions: HEK293 splicing luciferase reporter, 24 h, higher = more signal, called active from +8 up or from −8 down;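 further: HEK293 cells carrying a splicing-competent luciferase reporter gene; test concentration not given here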
# [5] = target: Fibroblast growth factor 10 (Homo sapiens) (UniProt O15520); assay: compounds binding fibroblast growth factor 10 – biochemical, small-molecule microarray, 635 nm fluorescence, primary screen (AID 1102); conditions: FGF10 binding, fluorescence 635 nm, higher = more signal
# [6] = test system: glycogen synthase kinase-3 (GSK3A per assay name; protocol says GSK3B); assay: compounds binding glycogen synthase kinase-3 – biochemical, small-molecule microarray, 635 nm fluorescence, GSK3A, primary screen (AID 1103); conditions: fluorescence 635 nm, higher = more signal; further: the record names both GSK3A and GSK3B
# [7] = target: Epidermal growth factor receptor (Homo sapiens) (UniProt P00533); assay: compounds binding epidermal growth factor receptor – biochemical, small-molecule microarray, 635 nm fluorescence, primary screen (AID 1104); conditions: EGFR binding, higher = more signal;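 further: score merges 667 nm emission intensity with spot signal to noise over triplicate slides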
# [8] = target: Follistatin-related protein 3 (Homo sapiens) (UniProt O95633); assay: compounds binding follistatin-related protein 3 – biochemical, small-molecule microarray, 635 nm fluorescence, primary screen (AID 1105); conditions: FSTL3 binding, higher = more signal;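 further: score merges emission near 667 nm and signal to noise per printed spot across three slides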
# [9] = target: Dickkopf-related protein 1 (Homo sapiens) (UniProt O94907); assay: small molecules binding DKK1 protein – biochemical, small-molecule microarray, 635 nm fluorescence scan, primary screen (AID 1106); conditions: higher = more signal;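 further: score merges emission near 667 nm with signal to noise over three replicate slides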
# [10] = test system: Inhibin beta A chain (activin A); assay: small molecules binding activin A – biochemical, small-molecule microarray, 635 nm fluorescence scan, primary screen (AID 1107); conditions: INHBA, higher = more signal;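 further: mouse activin A protein probed at 4.33 µg/mL on printed slides; score merges bound-protein fluorescence near 667 nm with spot signal-to-noise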
# [11] = test system: Human papillomavirus type 1a protein E7 (residues 44-93); assay: small molecules binding HPV E7 44-93 – biochemical, small-molecule microarray, residues 44-93, 635 nm fluorescence, primary screen (AID 1108); conditions: fluorescence 635 nm, higher = more signal;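 further: E7 fragment applied at 1 µg/mL in TBST for 1 h at 4 C; score combines spot fluorescence with its signal to noise ratio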
# [12] = hepatitis C replication reporter changes, two-sided – Huh7 cells, luciferase reporter, HCV replication inhibitor project, primary screen (AID 1109); conditions: Huh7 HCV replicon luciferase reporter, 48 h; higher = more signal;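 further: huh7 hepatoma cells harbouring a luciferase neomycin HCV replicon reporter; luciferase luminescence as measure of HCV replicon replication; test concentration not given here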
# [13] = target: Left-right determination factor 2 (Homo sapiens) (UniProt O00292); assay: small molecules binding LEFTY2 protein – biochemical, small-molecule microarray, 635 nm fluorescence scan, primary screen (AID 1110); conditions: higher = more signal
# [14] = target: Calmodulin-1 (Homo sapiens) (UniProt P0DP23); assay: small molecules binding calmodulin-1 with EGTA – biochemical, small-molecule microarray, Cy5-labelled CALM1, profiling panel (AID 1111); conditions: Cy5-CALM1 binding fluorescence, higher = more signal;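 further: labelled calmodulin applied in Tris saline Tween buffer holding calcium plus EGTA and DTT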
# [15] = target: Calmodulin-1 (Homo sapiens) (UniProt P0DP23); assay: small molecules binding Ca-loaded calmodulin-1 – biochemical, small-molecule microarray, Cy5-labelled CALM1, plus calcium, artefact control for SMM control-protein annotation, profiling panel (AID 1112); conditions: Cy5-CALM1 binding fluorescence, higher = more signal;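 further: score merges spot fluorescence with signal to noise from triplicate slides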
# [16] = probe aWnt5a binding to arrayed compounds – biochemical, biotinylated probe, 635/667 nm fluorescence, primary screen (AID 1113); conditions: small-molecule microarray, higher = more signal;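 further: score merges 667 nm fluorescence intensity with signal-to-noise per printed feature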
# [17] = probe aShh binding to arrayed compounds – biochemical, biotinylated probe, 635/667 nm fluorescence, primary screen (AID 1114); conditions: small-molecule microarray, higher = more signal;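 further: probe is biotin-labelled aShh protein from a stem cell growth factor screen; measures binding of labelled protein to compounds printed on the slide; score merges feature fluorescence at 667 nm with signal-to-noise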
# [18] = probe aNog binding to arrayed compounds – biochemical, biotinylated probe, 635/667 nm fluorescence, primary screen (AID 1115); conditions: small-molecule microarray, higher = more signal;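 further: probe is biotinylated aNog protein used at 0.15 µg/mL for 1 h at 4 C; z-score combines 667 nm fluorescence of each spot with its signal to noise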
# [19] = target: Torsin-1A-interacting protein 1 (Homo sapiens) (UniProt Q5JTV8); assay: compound microarray binding of lysate hLAP1 – cell lysate, small-molecule microarray, COS7 lysate, 635/667 nm fluorescence, primary screen (AID 1116); conditions: 635 nm fluorescence, higher = more signal
# [20] = target: Alpha-bungarotoxin (Bungarus multicinctus) (UniProt P60615); assay: compounds binding labelled alpha-BTX control protein – biochemical, small-molecule microarray, Alexa647 label, 635/667 nm fluorescence, artefact control for SMM control protein annotation, profiling panel (AID 1117); conditions: alpha-BTX-A647 binding fluorescence, higher = more signal
# Sequence of Alpha-bungarotoxin (Bungarus multicinctus) (P60615 whole entry, looked up): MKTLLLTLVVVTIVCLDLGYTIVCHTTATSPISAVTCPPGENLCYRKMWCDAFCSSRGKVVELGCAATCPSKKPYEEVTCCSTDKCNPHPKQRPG
# Sequence of Dickkopf-related protein 1 (Homo sapiens) (O94907 whole entry, looked up): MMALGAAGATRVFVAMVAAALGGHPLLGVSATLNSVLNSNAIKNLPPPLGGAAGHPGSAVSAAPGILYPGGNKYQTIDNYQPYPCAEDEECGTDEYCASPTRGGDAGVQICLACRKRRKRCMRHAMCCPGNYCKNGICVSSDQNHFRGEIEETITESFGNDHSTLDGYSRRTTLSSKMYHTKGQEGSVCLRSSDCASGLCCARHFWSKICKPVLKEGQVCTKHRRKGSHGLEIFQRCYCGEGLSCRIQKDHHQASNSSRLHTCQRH
# Sequence of Follistatin-related protein 3 (Homo sapiens) (O95633 whole entry, looked up): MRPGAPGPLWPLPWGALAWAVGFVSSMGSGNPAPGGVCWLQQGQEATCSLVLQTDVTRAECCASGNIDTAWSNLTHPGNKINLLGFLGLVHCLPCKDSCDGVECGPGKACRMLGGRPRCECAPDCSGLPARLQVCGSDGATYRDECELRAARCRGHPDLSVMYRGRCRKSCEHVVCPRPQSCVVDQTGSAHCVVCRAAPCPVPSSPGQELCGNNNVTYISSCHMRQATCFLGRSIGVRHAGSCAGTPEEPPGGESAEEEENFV
# Sequence of Fibroblast growth factor 10 (Homo sapiens) (O15520 whole entry, looked up): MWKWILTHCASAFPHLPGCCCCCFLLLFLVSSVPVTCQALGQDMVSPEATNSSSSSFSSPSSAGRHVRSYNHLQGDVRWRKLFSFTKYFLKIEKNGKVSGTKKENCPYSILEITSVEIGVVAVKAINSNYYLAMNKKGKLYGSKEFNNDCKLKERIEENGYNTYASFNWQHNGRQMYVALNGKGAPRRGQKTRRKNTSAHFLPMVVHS
# Sequence of Epidermal growth factor receptor (Homo sapiens) (P00533 whole entry, looked up): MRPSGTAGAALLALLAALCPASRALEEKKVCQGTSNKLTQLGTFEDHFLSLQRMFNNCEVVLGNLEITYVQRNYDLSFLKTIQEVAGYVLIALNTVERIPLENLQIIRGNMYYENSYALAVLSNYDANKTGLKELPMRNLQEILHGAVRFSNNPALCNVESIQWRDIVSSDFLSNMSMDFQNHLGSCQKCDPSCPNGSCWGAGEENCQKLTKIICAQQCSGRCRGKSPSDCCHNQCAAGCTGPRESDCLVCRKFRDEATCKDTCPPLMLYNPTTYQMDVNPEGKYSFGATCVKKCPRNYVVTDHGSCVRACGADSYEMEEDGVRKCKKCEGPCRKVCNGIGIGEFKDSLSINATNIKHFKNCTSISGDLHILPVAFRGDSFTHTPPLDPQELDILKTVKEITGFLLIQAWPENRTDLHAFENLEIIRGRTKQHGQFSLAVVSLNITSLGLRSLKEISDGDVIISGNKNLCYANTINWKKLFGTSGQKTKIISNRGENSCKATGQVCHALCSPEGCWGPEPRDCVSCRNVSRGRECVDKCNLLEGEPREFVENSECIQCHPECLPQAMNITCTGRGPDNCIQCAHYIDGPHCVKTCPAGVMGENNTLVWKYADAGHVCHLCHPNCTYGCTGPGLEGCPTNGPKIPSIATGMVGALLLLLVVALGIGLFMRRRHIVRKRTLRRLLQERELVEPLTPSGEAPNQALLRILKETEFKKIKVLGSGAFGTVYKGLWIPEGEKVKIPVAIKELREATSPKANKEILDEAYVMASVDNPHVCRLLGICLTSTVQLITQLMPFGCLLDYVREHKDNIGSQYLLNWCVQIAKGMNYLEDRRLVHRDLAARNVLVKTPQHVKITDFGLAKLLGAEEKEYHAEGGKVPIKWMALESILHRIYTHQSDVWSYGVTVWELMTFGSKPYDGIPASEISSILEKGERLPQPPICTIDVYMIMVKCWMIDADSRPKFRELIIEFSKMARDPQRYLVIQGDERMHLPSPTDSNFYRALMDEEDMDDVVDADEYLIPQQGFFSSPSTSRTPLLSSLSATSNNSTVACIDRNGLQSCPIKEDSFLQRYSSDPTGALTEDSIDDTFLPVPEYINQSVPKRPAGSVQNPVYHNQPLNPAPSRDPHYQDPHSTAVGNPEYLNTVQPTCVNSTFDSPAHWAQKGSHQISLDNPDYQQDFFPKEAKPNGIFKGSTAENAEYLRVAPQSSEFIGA
# Sequence of Torsin-1A-interacting protein 1 (Homo sapiens) (Q5JTV8 whole entry, looked up): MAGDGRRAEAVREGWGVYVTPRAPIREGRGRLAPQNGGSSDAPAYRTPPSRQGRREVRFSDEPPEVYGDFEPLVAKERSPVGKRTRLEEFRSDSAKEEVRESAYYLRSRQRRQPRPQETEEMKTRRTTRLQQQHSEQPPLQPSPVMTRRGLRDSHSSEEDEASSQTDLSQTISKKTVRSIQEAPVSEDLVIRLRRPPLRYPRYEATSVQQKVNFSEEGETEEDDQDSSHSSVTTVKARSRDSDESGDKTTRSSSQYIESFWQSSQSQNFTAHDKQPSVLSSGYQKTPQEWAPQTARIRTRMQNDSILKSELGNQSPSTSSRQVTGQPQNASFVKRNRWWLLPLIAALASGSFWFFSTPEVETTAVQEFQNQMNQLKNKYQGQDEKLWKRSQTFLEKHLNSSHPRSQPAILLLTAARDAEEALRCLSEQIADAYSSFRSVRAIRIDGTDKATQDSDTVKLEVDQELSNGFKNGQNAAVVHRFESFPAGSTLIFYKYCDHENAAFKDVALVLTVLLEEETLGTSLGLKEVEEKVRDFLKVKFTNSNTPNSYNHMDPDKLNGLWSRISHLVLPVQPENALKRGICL
# Sequence of Left-right determination factor 2 (Homo sapiens) (O00292 whole entry, looked up): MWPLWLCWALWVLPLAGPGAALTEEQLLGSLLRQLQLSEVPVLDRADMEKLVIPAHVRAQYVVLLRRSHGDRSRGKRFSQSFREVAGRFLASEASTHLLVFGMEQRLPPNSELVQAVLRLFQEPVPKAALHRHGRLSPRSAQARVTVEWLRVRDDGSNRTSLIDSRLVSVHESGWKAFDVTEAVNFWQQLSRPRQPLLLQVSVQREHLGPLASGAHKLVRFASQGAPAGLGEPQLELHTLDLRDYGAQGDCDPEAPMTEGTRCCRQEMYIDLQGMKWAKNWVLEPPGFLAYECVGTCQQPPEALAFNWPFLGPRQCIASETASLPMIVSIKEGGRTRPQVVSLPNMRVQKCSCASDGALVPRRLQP
SMILES,composite z-score [1],composite z-score [2],composite z-score [3],z-score [4],composite z-score [5],composite z-score [6],composite z-score [7],composite z-score [8],composite z-score [9],composite z-score [10],composite z-score [11],z-score [12],composite z-score [13],composite z-score [14],composite z-score [15],composite z-score [16],composite z-score [17],composite z-score [18],composite z-score [19],composite z-score [20]
CCC1=C2CN(Cc3ccccc3Br)[C@@H]([C@@H](O)Cc3ccccc3)C2C=CCC1 (stereo not given in full),0.124,-0.0181,-0.311,-2.14 (inactive),0.597,0.6,0.164,0.961,0.513,0.677,1.38,-2.97,0.473,0.417,-0.419,-0.148,-0.0709,-0.278,-0.131,0.616
CCN1C(C)=C(C(=O)OC)[C@@H](c2ccccc2)N2C(=O)[C@](O)(C(=O)OC)[C@@H](c3ccccc3)C(C(=O)c3ccccc3)=C12,0.689,0.0153,-0.396,-2.45 (inactive),0.436,0.779,0.385,0.363,0.812,-0.411,0.474,-1.15,0.499,0.0865,0.0844,-0.0685,0.166,0.158,0.653,0.232
COc1cccc([C@@H]2[C@@H](C)CC[C@H]3C(=O)N4[C@H](c5cccc(OC)c5)[C@@H](C)CC[C@H]4C(=O)N23)c1,0.168,-0.271,-0.521,-1.59 (inactive),0.614,0.802,0.518,0.75,0.558,-0.185,0.27,0.533,0.767,-0.2,-0.781,-0.0853,-0.2,-0.0611,0.37,0.452
C=C[C@H](OC)[C@@H](OC(=O)Nc1ccc(SC)cc1)c1ccc(O)c(F)c1,1.03,-0.145,0.0453,-1.97 (inactive),1.01,0.0309,-0.133,0.264,-0.39,-0.433,0.998,3.8,-0.367,0.0665,-0.0093,-0.0486,0.0008,-0.443,1.31,0.358
CC(C)N1CC=CC23O[C@@H]4/C=C\CCCOC(=O)C4[C@H]2C(=O)N(CCO)[C@@H]3C1=O (stereo not given in full),1.01,0.155,0.677,-1.84 (inactive),-0.363,-0.456,-1.02,-0.516,-1.08,1.45,-0.526,-0.648,-0.999,-0.428,-0.793,-0.188,-0.0769,-0.0624,2.9,-0.493
O=C1C2C=CC(C(O)C(c3ccccc3)c3ccccc3)N(Nc3ccc([N+](=O)[O-])cc3)C2C(=O)N1c1ccccc1 (stereo not given),0.375,0.569,0.767,0.597 (inactive),1.04,1.32,0.66,0.955,0.331,0.814,1.46,-0.871,0.737,0.858,0.808,0.122,-0.0211,0.676,0.935,1.42
C=CCC(OC(C)=O)[C@@H]1[C@@H](N(Cc2cccc3ccccc23)C(=O)Cc2ccc(F)cc2)c2cc(OCCCO)ccc2N1C(=O)Cc1ccc2ccccc2c1 (stereo not given in full),-0.182,-0.0551,0.315,-0.395 (inactive),0.2,-0.236,-0.285,-0.0987,-0.619,1.07,-0.28,0.874,-0.368,-0.571,0.158,-0.0179,-0.326,0.0129,-0.148,0.983
O=C1C2C=CC(C(O)c3ccccc3)N(n3cnnc3)C2C(=O)N1Cc1ccccc1 (stereo not given),0.0854,0.446,0.908,-0.524 (inactive),0.0573,-0.279,0.392,-0.117,-0.433,1.46,-0.447,0.573,-0.237,0.206,-0.372,0.0357,-0.0594,0.319,0.327,0.449
C=CCC(OC(C)=O)[C@@H]1[C@@H](N(Cc2cccc3ccccc23)C(=O)c2ccc(C)cc2)c2cc(OCCCO)ccc2N1C(=O)c1ccc(-c2ccccc2)cc1 (stereo not given in full),0.451,-0.0044,0.322,-1.15 (inactive),-0.162,0.0243,0.0513,0.268,-0.133,1.08,0.479,-0.852,0.111,-0.355,-0.065,-0.135,-0.273,-0.241,-0.144,-0.218
COc1cc2c(cc1OC)CN(C(=O)[C@H]1[C@@H]3C(=O)O[C@@H](c4ccccc4)[C@@H](c4ccccc4)N3[C@@H](c3ccc(O)cc3)[C@]13C(=O)Nc1ccc(C#CC4(O)CCCCCC4)cc13)CC2,1.75,0.458,0.46,-0.81 (inactive),1.4,1.36,0.853,1.46,1.1,0.616,1.4,-1.47,1.36,2.21,1.2,0.808,0.382,2.35,3.48,2.79
O=C1O[C@@H](c2ccccc2)[C@@H](c2ccccc2)N2[C@@H](c3ccc(O)cc3)[C@]3(C(=O)Nc4ccccc43)[C@@H](C(=O)N3CCN(c4ncccn4)CC3)[C@H]12,1.13,0.413,0.535,-0.547 (inactive),-0.0898,0.202,-0.366,0.0146,-0.21,-0.437,0.746,-1.91,-0.389,0.874,1.09,-0.105,0.182,0.0486,0.0398,1.16
